Bioassay records as filed in PubChem.
G9a inh: qHTS Assay for Inhibitors of Histone Lysine Methyltransferase G9a; Histone-lysine N-methyltransferase EHMT2 (Homo sapiens), Q96KQ7; G9a H3K9 monomethylation, AlphaScreen, 2 h; Potency, µM (series often up to 102 µM), for inactives: at the highest dose activity, negative = inhibition, hits mostly inhibitors; actives 8.8% (n = 350,000); AID 504332, 2011; note: % is set by controls: 0 for no effect and ±100 for the full control effect; nearly all actives have a fitted effect of over 75% in size
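Enzyme 20 nM + cpd, 15 min RT; add b-H3K9 pep 500 nM / SAM 20 uM; 2 h RT; anti-H3K9me1 Ab 0.5 ug/mL + SA donor / anti-rabbit acceptor beads 20 ug/mL each, 10 min; AlphaScreen read.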
BAZ2B block: qHTS Assay for Inhibitors of BAZ2B; AlphaScreen BAZ2B-H3K14Ac peptide displacement; Bromodomain adjacent to zinc finger domain protein 2B (Homo sapiens), Q9UIF8; actives 4.4% (n = 360,000); Potency, µM (doses to about 114 µM), without a hit: top-dose activity change, negative = inhibition, most hits filed as inhibitors; note: % is set by controls: 0 for no effect and ±100 for the full control effect; nearly all actives have a fitted effect of over 60% in size
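Compounds, titrated to a top concentration of 110 uM, were incubated 30 min at room temperature with preformed BAZ2B/acetyl-K14 H3 peptide complex (50 nM each). Proximity signal was measured by AlphaScreen after 20 min with beads.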
HP1b chromo inh: HTS for Inhibitors of HP1-beta Chromodomain Interactions with Methylated Histone Tails; Potency, µM (top dose mostly 114 µM), for inactives: at the top dose activity change, negative = inhibition, most hits filed as inhibitors; actives 0.56% (n = 390,000); Chromobox protein homolog 1 (Homo sapiens), P83916; AlphaScreen HP1-beta / biotin-H3K9me3 peptide binding; note: nearly all actives have a fitted effect of over 70% in size
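Compound inhibition of the preformed complex between 50 nM HP1-beta and 50 nM biotinylated H3K9me3 peptide was read by AlphaScreen. Buffer was PBS pH 7.4 with 0.01% Tween-20. Incubations ran 30 min at room temperature, with 10 ug/mL donor/acceptor beads.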
L3MBTL1 inh: qHTS Assay for the Inhibitors of L3MBTL1 | Lethal(3)malignant brain tumor-like protein 1 (Homo sapiens), Q9Y468 | AlphaScreen L3MBTL1–H3K9me1 peptide binding | Potency, µM (series often up to 57.1 µM), without a hit: top-dose activity, negative = inhibition, hits mostly inhibitors | actives 0.66% (n = 230,000) | AID 485360, 2010; note: % is set by controls: 0 for no effect and ±100 for the full control effect; nearly all actives have a fitted effect of over 60% in size
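AlphaScreen assay: L3MBTL1 (50 nM final) was preincubated 30 min at room temperature with biotinylated H3(1-15)K9me1 peptide (75 nM final), then 30 min with library compounds; streptavidin donor and nickel chelate acceptor beads (10 ug/mL final) added, 30 min dark.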
JMJD2A Tudor inh: qHTS Assay for Inhibitors of JMJD2A-Tudor Domain | Lysine-specific demethylase 4A (Homo sapiens), O75164 | AlphaScreen JMJD2A-Tudor / H3K4me3 peptide binding | Potency, µM (highest dose often 114 µM), for inactives: top-dose activity change, negative = inhibition, hits mostly inhibitors | actives 4.4% (n = 390,000); note: % is set by controls: 0 for no effect and ±100 for the full control effect; nearly all actives have a fitted effect of over 50% in size
* hit, by the source's call; i = inactive; ? = inconclusive; nt = not tested or not shown; ! = not confirmed by another sample; [ ] = another dose, or the depositor's remark. Sampled rows, rich in hits. Any-hit rate of the full collection: about 11%. Calls come from the whole dose curve; as a rule, active = well fitted inhibition curve with a large enough effect; inconclusive = small, poorly fitted or top-dose-only effect; inactive = no such curve, though single readings can be large or run the other way. Potency is the fitted concentration of half-maximal effect.

SMILES	G9a inh	BAZ2B block	HP1b chromo inh	L3MBTL1 inh	JMJD2A Tudor inh
COc1cccc(NC(=O)N2CCC(CN3CCOCC3)CC2)c1	-10%[59 µM]	3%	27%	nt	-9%
Cc1ccsc1-c1nc(-c2ccccc2)c(-c2ccccc2)[nH]1	43%[12.7 µM]	-2%	20%	3%	7%
CCOc1ccc2cc(C#N)c(SCC(=O)N3CCOCC3)nc2c1	50µM*	10%	19%	13%	-18%
CC1(c2ccccc2)CC(C)(C)N(C(=O)c2cccc(Cl)c2)c2ccccc21 (stereo unspecified)	26%[59 µM]	1%	52%	nt	-2%
Cc1ccc(-n2nc(C)c3c2OC(N)=C(C#N)C3c2ccco2)cc1 (stereo unspecified)	?	18µM*	45µM*	?	56µM*
CCOC(=O)c1c(NC(=O)/C(C#N)=C/c2ccc(OC)cc2)sc2c1CCC2	7%[59 µM]	3%	15%	nt	-20%
CC(C)CNc1cc(NC2CCCCC2)c2c3c(onc13)-c1ccccc1C2=O	10µM*	25µM*	?	nt	28µM*
O=S(=O)(Cc1ccccc1)N1CCN(Cc2ccccc2)CC1	-7%[12.7 µM]	-2%	18%	4%	-12%
COc1ccccc1NC(=O)C1(C)Cc2ccccc2C(=O)O1 (stereo unspecified)	50µM*	-4%	26%	-1%	-3%
COc1ccc(N2CCN(Cc3nc(N)nc(N4CCCc5ccccc54)n3)CC2)cc1	45µM*	11µM*	?	-9%	50µM*
NC1(C(=O)O)CCCCC1	1.9µM*!	nt	nt	nt	nt
O=C(CSc1ccc2nnc(-c3cccnc3)n2n1)N1CCOCC1	?	-23%	32%	nt	-23%
Cc1cc(=O)n(CCO)c(O)c1C#N	?	?	1%	nt	?
COc1ccccc1CNC(=O)Cn1ncn2c(cc3sccc32)c1=O	7%[59 µM]	4%	5%	nt	-8%
CCCCCOCC1CC(C/C(C)=N/Nc2nc(-c3ccccc3)cs2)C(=O)O1 (stereo unspecified)	40µM*	?	3%	-5%	?
O=C1/C(=C/c2cccs2)SC(=S)N1CC(=O)N1CCCCC1CCO (stereo unspecified)	71µM*	?	39%	nt	0%
O=C(NNC(=O)c1ccc(-c2ccc([N+](=O)[O-])cc2)o1)c1ccncc1	-8%[2.33 µM]	-34%	2%	-10%	-26%
O=C(Cn1ncc(Cl)c(Cl)c1=O)Nc1ccc2c(c1)OCO2	?	-20%	28%	4%	-19%
O=C(Nc1cccc(Cl)c1)C1CCN(S(=O)(=O)Cc2ccccc2)CC1	-9%[59 µM]	1%	5%	nt	-18%
COc1cc(/C=N/NC(=O)c2cccc(S(=O)(=O)N3CCCC3)c2)cc(OC)c1O	14µM*	10%	14%	-6%	-10%
Cc1ccc2nc(N(CCCN(C)C)C(=O)c3ccc(S(=O)(=O)N(C)C)cc3)sc2c1	?	-11%	18%	-9%	-4%
CCOC(=O)Cc1csc(NC(=O)Cc2cccs2)n1	-6%	50µM*	5%	?	45µM*
CCCC1=Nc2cc(C(=O)N3CCN(c4ccccn4)CC3)ccc2Sc2ccc(C)cc21	16µM*	?	0%	nt	?
CC(C)OC(=O)c1c(NC(=O)Cn2cnc([N+](=O)[O-])n2)sc2c1CCCC2	16µM*	-3%	-23%	-3%	-16%
O=C(O)/C=C\C(=O)Nc1ccc(N2CCN(c3ccc(Cl)cc3)CC2)cc1	10µM*	?	-2%	?	-34%
SMILES	G9a inh	BAZ2B block	HP1b chromo inh	L3MBTL1 inh	JMJD2A Tudor inh
O=C(Oc1ccc(C(=S)N2CCOCC2)cc1Br)c1cc(Cl)ccc1Cl	45µM*	-29%	-2%	-8%	-19%
CC(=O)/C(C[N+]1(C)CCCCC1)=N\O	?	?	-32%	11%	35µM*
CCOC(=O)c1oc2ccc(CNC3CCCCC3)c(Cl)c2c1C	10µM*	?	?	7%	4µM*
N#Cc1ncc(Cl)c2ccccc12	43%	38%	36%	-2%	-6%
CC(=O)NCC(=O)OC(C)C(=O)Nc1ccc(C(C)=O)cc1 (stereo unspecified)	20%[59 µM]	-3%	57%	-2%	-20%[57.1 µM]
CCC(CC)NC(=O)CSc1ccc(S(=O)(=O)N2CCCCC2)cn1	50µM*	50%	28%	1%	-5%
COCCCN1C(=O)C(=O)/C(=C(/O)c2ccc(OCC(C)C)cc2C)C1c1cccnc1 (stereo unspecified)	?	-1%	15%	6%	79µM*
COc1ccc(CN(Cc2ccccc2)C(=O)c2ccc(OC)cc2O)cc1	nt	nt	nt	nt	-35%
Cc1ccc(S(=O)(=O)Nc2cc(Br)cc3cccnc23)cc1	nt	nt	57%	nt	1%
CCc1nnc(NC(=O)CN2C(=O)c3ccccc3S2(=O)=O)s1	-8%[59 µM]	-5%	15%	nt	-36%
NNc1nccc(Nc2ccccc2C(=O)O)n1	?	25µM*	-22%	?	?
CCn1c(O)c(C2=c3ccccc3=NC2=O)c2cc(Br)ccc21	?	-35%	7%	-14%	-19%
CCOC(=O)C(C)N1C(=O)S/C(=C\c2ccc(-c3ccccc3C(=O)O)o2)C1=O (stereo unspecified)	10µM*	25µM*	?	nt	22µM*
Cc1ccc(NC(=O)c2ccc(F)c(S(=O)(=O)NCCc3ccccc3)c2)cc1F	-23%[59 µM]	2%	21%	nt	-29%
O=C(c1cccc(F)c1)N1CCC2(CC1)CN(c1ccccc1)C2	5%[12.7 µM]	nt	nt	nt	nt
Clc1cc(Cl)cc(C2=NCCC(c3ccccc3)O2)c1 (stereo unspecified)	55%	60%	nt	15%	nt
COc1ccc2oc(=N)c(C(=O)NCc3ccccc3)cc2c1	35µM*	-4%	1%	6%	-14%
CC(C)NC(=O)c1cc2c(Cl)nc3ccccc3c2s1	7%[59 µM]	1%	47%	nt	-1%
Cc1cc(/C=C(/C#N)C(=O)O)c(C)n1-c1cccc2ccccc12	7%[2.33 µM]	?	-22%	nt	-33%
Cc1ccc(S(=O)c2ccc(NC(=O)C3CC3)cc2C#N)cc1 (stereo unspecified)	2%	-1%	-18%	25%	14µM*
Cc1noc(C)c1-c1ccc2ncnc(NCCN3CCOCC3)c2c1	-41%[0.501 µM]	nt	nt	nt	nt
